Our source for the binding signal values is PMC7862700, “An all-to-all approach to the identification of sequence-specific readers for epigenetic DNA modifications on cytosine”.

Holding throughout (assay): DAPPL (digital affinity profiling via proximity ligation, sequencing); 10 mM Tris-HCl pH 7.5, 50 mM NaCl, 1 mM DTT, 4% glycerol, room temperature, 30 min; GST-TFs on glutathione beads, 16-mer random dsDNA library, 0.1% formaldehyde crosslink after washing; high values mean tight binding
Common to all, as to settings: protein: recombinant; tags: N-terminal GST; dsDNA, one strand shown

One assay addresses T1, FLI1 (Homo sapiens, UniProt Q01543 1-452).
T1 sequence: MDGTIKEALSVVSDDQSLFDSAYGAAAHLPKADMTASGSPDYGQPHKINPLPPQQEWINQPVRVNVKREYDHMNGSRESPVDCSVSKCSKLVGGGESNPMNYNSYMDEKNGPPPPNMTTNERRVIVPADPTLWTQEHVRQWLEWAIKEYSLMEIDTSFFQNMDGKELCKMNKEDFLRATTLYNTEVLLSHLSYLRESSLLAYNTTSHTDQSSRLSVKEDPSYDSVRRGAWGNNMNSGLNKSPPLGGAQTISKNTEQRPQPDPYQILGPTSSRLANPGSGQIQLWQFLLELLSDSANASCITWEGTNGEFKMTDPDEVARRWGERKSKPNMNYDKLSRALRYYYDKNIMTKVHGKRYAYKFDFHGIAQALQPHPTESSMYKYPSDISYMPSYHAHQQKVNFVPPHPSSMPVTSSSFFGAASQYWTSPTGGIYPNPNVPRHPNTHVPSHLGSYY
Put shortly:
(§1)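 Sequencing on an Illumina NextSeq500 followed washing, crosslinking with 0.1% formaldehyde, proximity ligation (BsaI/T4 ligase, 1 h, 37 °C) and PCR amplification of pools that had been incubated for 30 min at room temperature with 200 nmole of a random double-stranded 16-mer DNA library in Tris/NaCl/DTT/glycerol buffer. Each pool held DNA-barcoded human transcription factors, expressed in yeast as GST fusions and captured on glutathione beads, plus a tag-only sample. Binding signal is a hexamer's read frequency for a factor divided by its frequency in the tag-only sample.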

In another assay the target is T2, ELK1 (Homo sapiens, UniProt P19419 1-428).
T2 sequence: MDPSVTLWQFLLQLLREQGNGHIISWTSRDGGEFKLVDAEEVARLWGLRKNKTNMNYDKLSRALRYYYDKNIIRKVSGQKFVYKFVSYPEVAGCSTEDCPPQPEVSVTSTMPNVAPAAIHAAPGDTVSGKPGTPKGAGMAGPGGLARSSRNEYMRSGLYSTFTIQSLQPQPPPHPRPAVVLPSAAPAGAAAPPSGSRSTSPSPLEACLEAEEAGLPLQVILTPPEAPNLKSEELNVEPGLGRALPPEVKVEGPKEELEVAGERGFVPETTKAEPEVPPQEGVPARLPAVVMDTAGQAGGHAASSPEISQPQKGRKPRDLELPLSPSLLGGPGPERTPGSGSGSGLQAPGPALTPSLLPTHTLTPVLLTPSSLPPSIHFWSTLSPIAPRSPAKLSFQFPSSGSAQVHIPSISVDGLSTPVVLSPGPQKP
In short, it runs like this:
as §1

For the next assay, the target named is T3, GABPA (Homo sapiens, UniProt Q06546 1-454).
T3 sequence: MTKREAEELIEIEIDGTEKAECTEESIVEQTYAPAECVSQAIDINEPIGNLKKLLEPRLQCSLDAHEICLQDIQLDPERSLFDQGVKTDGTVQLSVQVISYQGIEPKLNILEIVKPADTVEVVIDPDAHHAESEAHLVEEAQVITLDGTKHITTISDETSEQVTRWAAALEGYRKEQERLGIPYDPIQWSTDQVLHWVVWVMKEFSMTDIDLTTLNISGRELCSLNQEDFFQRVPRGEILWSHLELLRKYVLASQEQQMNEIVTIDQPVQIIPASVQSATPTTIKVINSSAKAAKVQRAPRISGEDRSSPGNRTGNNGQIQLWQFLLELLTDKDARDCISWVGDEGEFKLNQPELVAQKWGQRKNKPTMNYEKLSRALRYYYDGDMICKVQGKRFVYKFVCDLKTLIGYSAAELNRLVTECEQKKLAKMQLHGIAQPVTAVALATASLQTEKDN
In short, it runs like this: as §1

A further assay concerns the target T4, ERG (Homo sapiens, UniProt P11308 1-479).
T4 sequence: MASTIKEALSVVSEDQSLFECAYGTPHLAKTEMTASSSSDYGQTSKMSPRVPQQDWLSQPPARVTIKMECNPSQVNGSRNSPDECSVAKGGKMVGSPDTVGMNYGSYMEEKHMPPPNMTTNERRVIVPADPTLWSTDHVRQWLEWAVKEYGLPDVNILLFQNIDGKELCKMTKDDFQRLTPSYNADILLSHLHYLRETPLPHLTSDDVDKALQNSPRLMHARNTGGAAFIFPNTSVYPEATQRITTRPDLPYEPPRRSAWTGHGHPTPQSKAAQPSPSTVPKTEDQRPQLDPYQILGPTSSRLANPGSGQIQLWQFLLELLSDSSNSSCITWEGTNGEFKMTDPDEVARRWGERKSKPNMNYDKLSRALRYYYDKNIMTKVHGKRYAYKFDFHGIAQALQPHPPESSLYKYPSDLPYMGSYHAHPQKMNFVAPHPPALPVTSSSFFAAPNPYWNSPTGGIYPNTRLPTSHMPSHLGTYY
In short, it runs like this: as §1

The next assay addresses ELF1 (Homo sapiens, UniProt P32519 1-619). In short, it runs like this: as §1
For a further assay, the target named is T5, EHF (Homo sapiens, UniProt Q9NZC4 1-300).
T5 sequence: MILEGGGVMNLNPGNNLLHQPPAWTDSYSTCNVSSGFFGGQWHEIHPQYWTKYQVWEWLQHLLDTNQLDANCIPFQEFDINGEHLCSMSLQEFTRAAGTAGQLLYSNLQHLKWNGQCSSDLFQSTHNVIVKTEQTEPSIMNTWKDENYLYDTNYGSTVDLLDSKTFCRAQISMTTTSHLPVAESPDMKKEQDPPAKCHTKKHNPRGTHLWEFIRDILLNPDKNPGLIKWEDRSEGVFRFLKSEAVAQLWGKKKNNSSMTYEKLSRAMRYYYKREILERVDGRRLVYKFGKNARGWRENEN
Put shortly: as §1

The target in a further assay is SPI1 (Homo sapiens, UniProt P17947 1-270). In short, it runs like this:
as §1

For the next assay, the target named is SPIB (Homo sapiens, UniProt Q01892 1-262). In short, it runs like this:
as §1

A further assay deals with T6, ELK3 (Homo sapiens, UniProt P41970 1-407).
T6 sequence: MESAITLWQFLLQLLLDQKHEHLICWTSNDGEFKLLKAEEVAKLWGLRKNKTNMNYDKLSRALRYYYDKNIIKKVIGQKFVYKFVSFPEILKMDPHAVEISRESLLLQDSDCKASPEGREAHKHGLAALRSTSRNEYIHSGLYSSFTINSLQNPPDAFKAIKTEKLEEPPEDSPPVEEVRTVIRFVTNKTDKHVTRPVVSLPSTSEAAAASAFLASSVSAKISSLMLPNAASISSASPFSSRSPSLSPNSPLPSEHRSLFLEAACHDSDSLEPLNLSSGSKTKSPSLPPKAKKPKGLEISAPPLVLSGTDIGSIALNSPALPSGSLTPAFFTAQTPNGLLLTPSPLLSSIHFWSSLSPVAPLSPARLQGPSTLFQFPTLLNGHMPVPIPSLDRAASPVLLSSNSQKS
Put shortly: as §1

The next assay addresses T7, FEV (Homo sapiens, UniProt Q99581 1-238).
T7 sequence: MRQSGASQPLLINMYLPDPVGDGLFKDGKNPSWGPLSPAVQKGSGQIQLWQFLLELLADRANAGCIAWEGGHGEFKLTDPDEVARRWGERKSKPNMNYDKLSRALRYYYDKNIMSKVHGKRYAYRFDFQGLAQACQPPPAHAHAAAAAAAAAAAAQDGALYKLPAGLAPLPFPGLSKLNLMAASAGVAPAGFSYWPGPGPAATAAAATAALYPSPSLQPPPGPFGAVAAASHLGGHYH
Put shortly:
as §1

The next assay addresses ETV5 (Homo sapiens, UniProt P41161 1-510). Put shortly:
as §1

The target in another assay is T8, SPIC (Homo sapiens, UniProt Q8N5J4 1-248).
T8 sequence: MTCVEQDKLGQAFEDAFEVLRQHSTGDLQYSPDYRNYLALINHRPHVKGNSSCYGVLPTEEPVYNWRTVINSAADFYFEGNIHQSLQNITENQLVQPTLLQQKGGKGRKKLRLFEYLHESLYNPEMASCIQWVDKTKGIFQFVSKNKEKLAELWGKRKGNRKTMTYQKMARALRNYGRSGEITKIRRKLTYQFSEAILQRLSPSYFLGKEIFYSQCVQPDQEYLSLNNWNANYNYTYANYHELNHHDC
Put shortly:
as §1

The target in the next assay is ELF4 (Homo sapiens, UniProt Q99607 1-663). In short, it runs like this: as §1
Sequence of ELF4 (Q99607 whole entry): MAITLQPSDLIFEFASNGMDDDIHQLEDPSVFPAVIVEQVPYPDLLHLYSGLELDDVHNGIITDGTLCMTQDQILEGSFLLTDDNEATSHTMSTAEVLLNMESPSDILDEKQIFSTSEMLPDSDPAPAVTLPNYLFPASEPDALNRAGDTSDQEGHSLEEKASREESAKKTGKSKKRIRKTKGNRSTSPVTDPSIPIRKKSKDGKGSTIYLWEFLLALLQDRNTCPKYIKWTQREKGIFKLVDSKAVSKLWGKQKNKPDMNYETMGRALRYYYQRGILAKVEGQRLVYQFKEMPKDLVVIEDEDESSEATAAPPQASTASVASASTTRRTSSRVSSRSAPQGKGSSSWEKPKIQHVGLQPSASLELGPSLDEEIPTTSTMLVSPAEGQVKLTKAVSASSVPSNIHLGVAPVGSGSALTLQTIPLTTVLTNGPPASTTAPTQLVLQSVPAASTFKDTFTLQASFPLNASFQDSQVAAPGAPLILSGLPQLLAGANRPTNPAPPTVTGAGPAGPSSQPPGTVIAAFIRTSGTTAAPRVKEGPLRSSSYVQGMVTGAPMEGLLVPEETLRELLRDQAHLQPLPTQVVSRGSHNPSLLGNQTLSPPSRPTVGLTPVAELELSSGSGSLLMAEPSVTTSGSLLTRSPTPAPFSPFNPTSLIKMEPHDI
The target in another assay is ETV1 (Homo sapiens, UniProt P50549 1-477). Put shortly: as §1
Sequence of ETV1 (P50549 whole entry): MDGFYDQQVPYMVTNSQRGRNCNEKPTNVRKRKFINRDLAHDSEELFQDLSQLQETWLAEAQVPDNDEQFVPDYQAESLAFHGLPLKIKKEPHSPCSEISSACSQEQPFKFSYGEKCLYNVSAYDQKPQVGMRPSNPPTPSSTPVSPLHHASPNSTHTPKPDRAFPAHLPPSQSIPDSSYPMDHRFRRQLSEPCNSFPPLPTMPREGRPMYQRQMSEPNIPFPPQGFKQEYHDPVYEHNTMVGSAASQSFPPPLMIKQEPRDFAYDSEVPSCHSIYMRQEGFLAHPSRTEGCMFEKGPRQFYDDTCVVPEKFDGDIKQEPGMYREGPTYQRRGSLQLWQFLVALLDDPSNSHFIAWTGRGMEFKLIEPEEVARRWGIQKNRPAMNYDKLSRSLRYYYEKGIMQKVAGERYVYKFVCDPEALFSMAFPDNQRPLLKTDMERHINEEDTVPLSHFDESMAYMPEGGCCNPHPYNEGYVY
The next assay deals with T9, ETV3L (Homo sapiens, UniProt Q6ZN32 1-361).
T9 sequence: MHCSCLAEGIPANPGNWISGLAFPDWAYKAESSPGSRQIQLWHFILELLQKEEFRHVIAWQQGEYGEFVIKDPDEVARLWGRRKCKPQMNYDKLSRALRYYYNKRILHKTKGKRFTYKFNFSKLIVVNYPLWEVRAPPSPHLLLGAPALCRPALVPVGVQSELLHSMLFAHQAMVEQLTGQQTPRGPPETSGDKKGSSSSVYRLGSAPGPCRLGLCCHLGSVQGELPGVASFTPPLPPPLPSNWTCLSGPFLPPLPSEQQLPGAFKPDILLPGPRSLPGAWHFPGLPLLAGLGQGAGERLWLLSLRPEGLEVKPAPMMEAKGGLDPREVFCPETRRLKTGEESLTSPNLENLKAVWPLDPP
In short, it runs like this: as §1

Another assay concerns the target T10, ETS2 (Homo sapiens, UniProt P15036 1-469).
T10 sequence: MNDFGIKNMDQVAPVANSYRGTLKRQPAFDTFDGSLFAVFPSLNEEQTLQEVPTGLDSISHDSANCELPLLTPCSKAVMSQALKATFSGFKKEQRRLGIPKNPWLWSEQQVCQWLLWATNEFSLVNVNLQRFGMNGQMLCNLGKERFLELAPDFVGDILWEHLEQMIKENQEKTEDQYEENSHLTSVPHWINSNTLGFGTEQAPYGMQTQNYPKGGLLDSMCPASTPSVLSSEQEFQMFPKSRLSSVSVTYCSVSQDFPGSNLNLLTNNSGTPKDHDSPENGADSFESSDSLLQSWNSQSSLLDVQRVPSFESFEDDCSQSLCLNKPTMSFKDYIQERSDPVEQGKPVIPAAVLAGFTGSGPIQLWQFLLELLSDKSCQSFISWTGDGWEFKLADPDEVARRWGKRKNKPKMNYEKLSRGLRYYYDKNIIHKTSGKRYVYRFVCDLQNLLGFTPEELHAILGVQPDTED
Put shortly:
as §1

The target in the next assay is T11, ELF5 (Homo sapiens, UniProt Q9UKW6-2 1-255).
T11 sequence: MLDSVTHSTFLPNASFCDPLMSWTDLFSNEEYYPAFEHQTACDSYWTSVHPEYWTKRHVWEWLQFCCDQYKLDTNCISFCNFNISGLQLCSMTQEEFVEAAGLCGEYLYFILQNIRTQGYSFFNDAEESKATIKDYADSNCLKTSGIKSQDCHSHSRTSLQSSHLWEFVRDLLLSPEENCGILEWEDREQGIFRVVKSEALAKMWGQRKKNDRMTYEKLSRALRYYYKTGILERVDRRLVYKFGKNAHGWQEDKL
Put shortly: as §1

Another assay concerns the target T12, ETV3 (Homo sapiens, UniProt P41162-2 1-143).
T12 sequence: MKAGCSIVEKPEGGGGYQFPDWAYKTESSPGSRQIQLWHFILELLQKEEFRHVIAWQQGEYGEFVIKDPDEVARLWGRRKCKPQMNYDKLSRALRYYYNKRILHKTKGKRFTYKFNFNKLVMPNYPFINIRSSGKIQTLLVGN
Put shortly:
as §1

In a further assay the target is ETV6 (Homo sapiens, UniProt P41212 1-452). In short, it runs like this:
as §1

Sequence of ELF1 (P32519 whole entry): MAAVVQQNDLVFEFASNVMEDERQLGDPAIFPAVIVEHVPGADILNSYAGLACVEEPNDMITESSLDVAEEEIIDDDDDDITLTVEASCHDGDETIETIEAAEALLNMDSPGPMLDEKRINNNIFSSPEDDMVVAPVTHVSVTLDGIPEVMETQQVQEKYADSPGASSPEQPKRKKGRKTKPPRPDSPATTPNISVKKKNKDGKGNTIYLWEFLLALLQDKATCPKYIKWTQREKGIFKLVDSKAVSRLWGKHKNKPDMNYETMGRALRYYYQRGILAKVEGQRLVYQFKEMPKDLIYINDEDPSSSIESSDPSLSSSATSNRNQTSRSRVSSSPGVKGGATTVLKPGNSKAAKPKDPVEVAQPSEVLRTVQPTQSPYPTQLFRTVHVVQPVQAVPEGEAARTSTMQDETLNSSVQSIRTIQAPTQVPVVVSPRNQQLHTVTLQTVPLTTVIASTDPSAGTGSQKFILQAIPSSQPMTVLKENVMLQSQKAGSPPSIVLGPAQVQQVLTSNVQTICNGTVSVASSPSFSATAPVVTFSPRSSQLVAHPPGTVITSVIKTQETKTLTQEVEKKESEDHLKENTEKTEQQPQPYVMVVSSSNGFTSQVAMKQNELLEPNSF
Sequence of ETV6 (P41212 whole entry): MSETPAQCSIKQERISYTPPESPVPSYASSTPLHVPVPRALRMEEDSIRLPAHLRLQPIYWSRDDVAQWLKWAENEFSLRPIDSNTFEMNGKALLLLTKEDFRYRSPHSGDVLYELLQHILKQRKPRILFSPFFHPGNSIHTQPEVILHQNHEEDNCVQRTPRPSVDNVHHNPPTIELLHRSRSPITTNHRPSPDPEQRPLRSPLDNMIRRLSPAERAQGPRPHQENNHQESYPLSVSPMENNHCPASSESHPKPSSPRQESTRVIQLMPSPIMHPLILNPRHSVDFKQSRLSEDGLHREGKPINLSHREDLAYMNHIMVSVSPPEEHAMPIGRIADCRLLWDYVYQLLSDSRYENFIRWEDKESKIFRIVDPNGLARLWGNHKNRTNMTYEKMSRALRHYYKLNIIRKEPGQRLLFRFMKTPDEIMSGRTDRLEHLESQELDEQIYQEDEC
Sequence of ETV5 (P41161 whole entry): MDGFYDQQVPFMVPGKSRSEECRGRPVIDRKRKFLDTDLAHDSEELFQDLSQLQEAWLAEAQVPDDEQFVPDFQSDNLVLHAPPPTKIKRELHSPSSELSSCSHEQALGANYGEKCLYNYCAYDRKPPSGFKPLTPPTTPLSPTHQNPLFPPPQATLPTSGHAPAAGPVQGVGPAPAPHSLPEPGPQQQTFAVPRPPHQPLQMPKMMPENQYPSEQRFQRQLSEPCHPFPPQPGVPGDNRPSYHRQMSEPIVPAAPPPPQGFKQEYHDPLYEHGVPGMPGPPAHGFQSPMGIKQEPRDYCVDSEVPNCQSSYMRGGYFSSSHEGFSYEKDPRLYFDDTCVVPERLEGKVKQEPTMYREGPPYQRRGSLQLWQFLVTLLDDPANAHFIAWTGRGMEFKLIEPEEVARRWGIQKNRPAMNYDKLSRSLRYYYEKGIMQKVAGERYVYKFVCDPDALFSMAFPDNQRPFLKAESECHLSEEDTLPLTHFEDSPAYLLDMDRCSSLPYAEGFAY
Sequence of SPIB (Q01892 whole entry): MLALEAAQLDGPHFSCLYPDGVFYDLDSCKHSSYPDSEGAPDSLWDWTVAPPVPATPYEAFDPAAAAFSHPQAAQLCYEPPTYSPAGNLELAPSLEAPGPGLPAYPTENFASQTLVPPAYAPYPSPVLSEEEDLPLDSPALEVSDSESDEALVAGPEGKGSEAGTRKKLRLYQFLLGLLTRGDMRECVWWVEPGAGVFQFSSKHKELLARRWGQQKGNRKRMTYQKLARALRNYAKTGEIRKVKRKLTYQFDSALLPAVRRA

For the sequence TTGCCG, the binding signal is 1.2 fold enrichment (6-mer frequency, TF over GST control) in the assay with FLI1; 1.14 fold enrichment (6-mer frequency, TF over GST control) with ELK1; 1.16 fold enrichment (6-mer frequency, TF over GST control) in the assay with GABPA; 1.04 fold enrichment (6-mer frequency, TF over GST control) in the assay with ERG; 1.03 fold enrichment (6-mer frequency, TF over GST control) with ELF1; 1.19 fold enrichment (6-mer frequency, TF over GST control) with EHF. Moreover, the binding signal was 1.12 fold enrichment (6-mer frequency, TF over GST control) in the assay with SPI1; 1.12 fold enrichment (6-mer frequency, TF over GST control) with SPIB; 1.07 fold enrichment (6-mer frequency, TF over GST control) with ELK3; 1.12 fold enrichment (6-mer frequency, TF over GST control) in the assay with FEV; 1.12 fold enrichment (6-mer frequency, TF over GST control) with ETV5; 1.08 fold enrichment (6-mer frequency, TF over GST control) in the assay with SPIC. The binding signal in the assay with ELF4 was 1.12 fold enrichment (6-mer frequency, TF over GST control); in the assay with ETV1, 1.09 fold enrichment (6-mer frequency, TF over GST control); in the assay with ETV3L, 1.11 fold enrichment (6-mer frequency, TF over GST control); with ETS2, 1.12 fold enrichment (6-mer frequency, TF over GST control); with ELF5, 1.07 fold enrichment (6-mer frequency, TF over GST control); in the assay with ETV3, 1.1 fold enrichment (6-mer frequency, TF over GST control). For the same sequence, in the assay with ETV6, the binding signal is 1.08 fold enrichment (6-mer frequency, TF over GST control).
